Seven compounds from PubChem BioAssay (NCATS) can be followed below.

Several values for one entry are separate records, joined by “and”; a condition that tells them apart may be missing. Equal entries are not always repeated. Unmarked numbers belong to inactive results. Records with an inconclusive call do not appear. Some compounds were tested as several samples or in several runs, with calls that do not always agree. Activity calls are given as the source filed them. Unless noted, calls come from the whole dose curve; as a rule, active = well fitted curve in the direction sought with a large enough effect; inconclusive = small, poorly fitted or top-dose-only effect, or another doubt; inactive = no such curve, though single readings can be large; an effect the other way counts as inactive or inconclusive.

One test relates to WaGa. The test can be described thus: qHTS assay to identify novel small-molecules to repurpose for Merkel cell carcinoma treatment (AID 1296009). Note: % is set by controls: 0 for no effect and ±100 for the full control effect; nearly all actives have a fitted effect of over 60% in size. Particulars: MCC and control cell lines, CellTiter-Glo viability, 72 h; series mostly up to 46 µM. A digest of the protocol: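 After compound transfer in DMSO, plates were kept 72 hr at 37 degree celsius. Luminescent ATP signal from CellTiter-Glo served as viability measure, normalized against DMSO and no-cell controls.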
In general terms: In qHTS, concentration-response curves come from the screen itself.

Another test deals with C33A. The experiment in a line: Primary qHTS to identify gynecologic anti-cancer compounds using libraries of approved drugs and bioactive compounds (AID 1345084). Note: % is set by controls: 0 for no effect and ±100 for the full control effect; nearly all actives have a fitted effect of over 55% in size. Particulars: Gynecologic cancer cell panel viability, ATPlite luminescence, 48 h; series mostly up to 57.5 µM. Put shortly:
(§1)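 In this quantitative HTS, cell killing is estimated from loss of ATP-dependent luciferase light. Cells see five compound concentrations over a 48 h exposure.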

A further test concerns CAOV3. The description is as above. Conditions: Gynecologic cancer cell panel viability, ATPlite luminescence, 48 h; series mostly up to 57.5 µM. Put shortly:
as §1

The subject of the next test is CASKI. The test is described as above. Conditions: Gynecologic cancer cell panel viability, ATPlite luminescence, 48 h; series mostly up to 57.5 µM. A digest of the protocol: as §1
In general terms: In ATP-based viability assays light output follows the ATP content of the culture.

For the next test, the system named is Es-2. The description is as above. Conditions: Gynecologic cancer cell panel viability, ATPlite luminescence, 48 h; series mostly up to 57.5 µM. Put shortly: as §1
The subject of another test is HeLa. Described as above. Conditions: Gynecologic cancer cell panel viability, ATPlite luminescence, 48 h; series mostly up to 57.5 µM. A digest of the protocol: as §1
A further test has as its system Hek293T. The description is as above. Particulars: Gynecologic cancer cell panel viability, ATPlite luminescence, 48 h, control line for the selectivity index; series mostly up to 57.5 µM. A digest of the protocol: as §1
A further test has as its system JEG-3. The test is described as above. Particulars: Gynecologic cancer cell panel viability, ATPlite luminescence, 48 h; series mostly up to 57.5 µM. A digest of the protocol: as §1
The subject of a further test is OV90. The test is described as above. Particulars: Gynecologic cancer cell panel viability, ATPlite luminescence, 48 h; series mostly up to 57.5 µM. Put shortly:
as §1

Another test deals with PA-1. The description is as above. Particulars: Gynecologic cancer cell panel viability, ATPlite luminescence, 48 h; series mostly up to 57.5 µM. Put shortly:
as §1

The subject of another test is SKOV3. The description is as above. Particulars: Gynecologic cancer cell panel viability, ATPlite luminescence, 48 h; series mostly up to 57.5 µM. Put shortly:
as §1

The test system of the next test is Tov-21-G. Described as above. Conditions: Gynecologic cancer cell panel viability, ATPlite luminescence, 48 h; series mostly up to 57.5 µM. Put shortly:
as §1

For another test, the system named is Tov112D. The test is described as above. Particulars: Gynecologic cancer cell panel viability, ATPlite luminescence, 48 h; series mostly up to 57.5 µM. Put shortly: as §1
Test [1] is described as follows: Drug repurposing screens with cells derived from glioblastoma tumor samples (AID 1345199). For activity, negative = cell killing: % is set by controls: 0 for no effect and ±100 for the full control effect. Note: nearly all actives have a fitted effect of over 40% in size. Note: potency is the fitted concentration of half-maximal effect. Conditions: GBM patient neurospheres viability, ATP luminescence, 48 h. Put shortly:
(§2)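 Four patient lines of CD133+ GBM neurospheres were screened at several concentrations; hits were retested in those lines plus three slower-growing GBM lines, using 48-hour treatment and ATP-based viability.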

Another test concerns astro. The test is described as above. Conditions: viability, ATP luminescence, 48 h; series mostly up to 45.9 µM. Put shortly: as §2
In test [2] the target is Nuclear receptor subfamily 1 group I member 2 (Rattus norvegicus) (UniProt Q9R1A7). The experiment in a line: qHTS assay for small molecule activators of the rat pregnane X receptor (rPXR) signaling pathway (AID 651751; call rule not given here; note: 0% is about no effect). Particulars: rPXR reporter cells, luciferase (One-Glo), 24 h.
A short description of test [3]: qHTS assay for small molecule activators of the human pregnane X receptor (PXR) signaling pathway (AID 720659; call rule not given here; note: 0% is about no effect).
[4] abbreviates: at 45.9 µM (top of the series), tumour line B.
Setting [5] is: at 45.9 µM (top of the series), tumour line D.
Setting [6] is: at 46 µM (top of the series), tumour line A.

Nuclear receptor subfamily 1 group I member 2 (Rattus norvegicus), sequence (Q9R1A7 whole entry, looked up): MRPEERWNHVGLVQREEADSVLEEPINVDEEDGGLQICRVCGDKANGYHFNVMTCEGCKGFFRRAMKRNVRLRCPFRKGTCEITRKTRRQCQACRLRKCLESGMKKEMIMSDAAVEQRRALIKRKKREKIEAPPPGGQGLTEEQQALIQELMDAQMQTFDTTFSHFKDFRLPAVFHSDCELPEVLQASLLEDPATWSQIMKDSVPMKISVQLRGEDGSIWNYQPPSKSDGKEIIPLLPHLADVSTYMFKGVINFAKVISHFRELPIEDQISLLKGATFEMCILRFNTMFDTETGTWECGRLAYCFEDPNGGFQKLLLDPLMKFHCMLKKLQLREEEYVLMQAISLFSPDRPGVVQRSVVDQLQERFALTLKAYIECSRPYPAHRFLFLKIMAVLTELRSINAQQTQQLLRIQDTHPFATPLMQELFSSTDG

As to `O=C1OC(c2ccc(O)c(S(=O)(=O)O)c2)(c2ccc(O)c(S(=O)(=O)O)c2)c2c(Br)c(Br)c(Br)c(Br)c21`, the Potency result with WaGa, in the test on C33A, in the test on Es-2, in the test with HeLa, in the test on OV90 and in the test with PA-1 was “inactive” each time. Besides, the Potency entry in the test on Tov-21-G, with Tov112D and with astro was “inactive” each time. Further, the result in the test with CAOV3, with CASKI, with Hek293T, in the test with JEG-3 and in the test on SKOV3 was inactive. Moreover, the activity, negative = cell killing in test [1] (setting [4]) was -1.68%; in test [1] (setting [5]) it was 0.706%; in test [1] (setting [6]), -10.6%.

Regarding `COP(=S)(OC)Oc1ccc(S(=O)(=O)N(C)C)cc1`, the Potency result with WaGa, with C33A, in the test with Es-2, in the test on HeLa, in the test with OV90 and in the test with PA-1 was “inactive” each time. For the same compound, the Potency result in the test with Tov-21-G, in the test with Tov112D and with astro was “inactive” throughout. The compound was classed as inactive in the test with CAOV3, with CASKI, in the test on Hek293T, with JEG-3 and with SKOV3. The activity, negative = cell killing in test [1] (setting [4]) is -4.11%; in test [1] (setting [5]), -25%; in test [1] (setting [6]), -29.3%.

Consider `C[N+]1(CCF)[C@@H]2CC[C@H]1CC(OC(=O)C(O)(c1ccccc1)c1ccccc1)C2` (stereo partly drawn), for which the Potency result in the test on WaGa, in the test on C33A, with Es-2, in the test with HeLa, in the test on OV90 and in the test on PA-1 was “inactive” in each case. The Potency entry in the test on Tov-21-G, in the test with Tov112D and in the test with astro was “inactive” throughout. Besides, the result in the test with CAOV3, in the test on CASKI, with Hek293T, in the test on JEG-3 and with SKOV3 was inactive. Moreover, the activity, negative = cell killing in test [1] (setting [4]) is -12.6%; in test [1] (setting [5]), -18.1%. Also, the Potency in [1] (tumour line A) is 11.2 µM (active).

As for `C=CCC1(C(C)CC)C(=O)NC(=O)NC1=O` (stereo not drawn), the Potency entry in the test with WaGa, in the test on C33A, with Es-2, in the test on HeLa, with OV90 and in the test on PA-1 was “inactive” each time. Further, the Potency entry with Tov-21-G and in the test on Tov112D was “inactive” each time. Further, the compound was classed as inactive in the test with CAOV3, with CASKI, in the test on Hek293T, in the test with JEG-3 and in the test with SKOV3.

As to `C[C@]12Cc3cn[nH]c3C[C@@H]1CC[C@@H]1[C@@H]2CC[C@@]2(C)[C@H]1CC[C@]2(C)O`, the Potency entry in the test on WaGa, in the test with C33A, in the test with Es-2, in the test on HeLa, in the test with OV90 and with PA-1 was “inactive” throughout. The Potency result in the test with Tov-21-G and with Tov112D was “inactive” each time. Also, the compound was classed as inactive with CAOV3, with CASKI, with Hek293T, in the test with JEG-3 and with SKOV3.

In the case of `[N-]=[N+]=CC(=O)OC[C@H](N)C(=O)O`, the Potency result in the test on WaGa, with C33A, with Es-2, in the test on HeLa, in the test on OV90 and in the test with PA-1 was “inactive” each time. For the same compound, the Potency entry in the test on Tov-21-G, in the test on Tov112D and with astro was “inactive” in each case. Further, the compound was classed as inactive (in the test on CAOV3; with CASKI; in the test on Hek293T; in the test on JEG-3; in the test with SKOV3; in test [3]). Besides, the results for the activity, negative = cell killing in test [1] (setting [4]), in test [1] (setting [5]) and in test [1] (setting [6]) were -23.8%, -9.43% and -24.5%, respectively. In [2], the max response is -5.51%.

As to `CCCCCCC(=O)CCCCCC/C=C/C[C@@H](O)[C@H](O)[C@@](N)(CO)C(=O)O`, the Potency result in the test on WaGa, in the test on C33A, in the test with Es-2, in the test on HeLa, in the test with OV90 and in the test on PA-1 was “inactive” in each case. Also, the Potency result in the test with Tov-21-G, with Tov112D and with astro was “inactive” throughout. Besides, the outcome in the test with CAOV3, in the test on CASKI, in the test on Hek293T, with JEG-3 and in the test on SKOV3 was inactive. The activity, negative = cell killing is -13.1% and -22.4% in [1] (setting [4]); -26.9% and -22.9% in test [1] (setting [5]). The Potency in test [1] (tumour line A) was 35.5 µM (active).
